Data published in PubChem BioAssay AID2081 (NMMLSC, 2009).
Calls of active or inactive are those of the source. How the calls were made is not given here.

Molecular target: Bcl-2-like protein 2 (Homo sapiens) (UniProt Q92843)
Experiment: inhibitors of Bim binding to Bcl-W, confirmation, biochemical, multiplexed, bead-based flow cytometry, HTS hits (AID 2081)

Bcl-2-like protein 2 (Homo sapiens), sequence (Q92843 whole entry, looked up): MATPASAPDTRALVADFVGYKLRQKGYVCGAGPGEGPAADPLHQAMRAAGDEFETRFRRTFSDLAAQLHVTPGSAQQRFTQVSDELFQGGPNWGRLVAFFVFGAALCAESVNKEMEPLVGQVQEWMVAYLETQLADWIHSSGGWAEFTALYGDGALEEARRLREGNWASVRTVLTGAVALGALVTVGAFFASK

Structure (SMILES): O=C1NC(=O)C(=Cc2ccc(-c3cc(Cl)ccc3[N+](=O)[O-])o2)C(=O)N1
- outcome: inactive

Structure (SMILES): O=C1NC(=O)C2(Cc3c(nc4ccccn4c3=O)N3CCCCCC32)C(=O)N1Cc1ccccc1 (configuration not stated)
- outcome: inactive
